From PubChem BioAssay
Values joined by “and” are separate entries in the source; they are usually repeats but may differ in a detail not shown here. Equal values may be shown once. Where a structure was tested more than once in an assay, its records may differ in their call. Active and inactive are the calls of the source.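 Rule for the calls, unless noted: active = normalized viability below 100% at a tested concentration; inactive = the rest.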

How the values were obtained:
[1] = viability loss with induced miR-34 in A549 – imaging, A549 dox-inducible miR-34, nuclei and caspase counts, primary screen (AID 1347080;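 active = compounds whose cell count with miR-34 switched on is under 0.7 times the count with it off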); details: A549 miR-34 inducible, Hoechst nuclei count, 48 h
[2] = MELAS cybrid and Rieske KO viability enhancers – cell-based, MELAS cybrids, Rieske KO mouse fibroblasts, CellTiter-Glo, primary screen (AID 1508586;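 active = mean z-score across replicates of 1.96 or higher in either the MELAS or the Rieske mutant cell line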;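 note: z relative to plate mean and SD of compound and empty wells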); details: low glucose
[3] = drug combination growth inhibition, ovarian cancer – cell-based, oncology-focused library, rucaparib conditional, profiling panel (AID 1508598); details: patient-derived ovarian cancer cells, CellTiter-Glo viability, 144 h, stronger effect = lower value
[4] = stronger effect = lower value, cell number ratio, induced over uninduced
[5] = measured here: relative caspase fold change +Dox/-Dox
[6] = measured here: total cells with miR-34 induction, stronger effect = lower value
[7] = measured here: total cells without miR-34 induction
[8] = MELAS cybrid survival, CellTiter-Glo 48 h, stronger effect = higher value
[9] = Rieske KO mouse fibroblast survival, CellTiter-Glo 72 h
[10] = at 0.000305 µM, OCI-C5x cells, with rucaparib 10 µM, 100% = cells with rucaparib alone
[11] = at 0.000305 µM, OCI-C5x cells, without rucaparib
[12] = at 0.000305 µM, OCI-P5x cells, with rucaparib 20 µM, 100% = cells with rucaparib alone
[13] = at 0.000305 µM, OCI-P5x cells, without rucaparib
[14] = at 0.00122 µM, OCI-C5x cells, with rucaparib 10 µM, 100% = cells with rucaparib alone
[15] = at 0.00122 µM, OCI-C5x cells, without rucaparib
[16] = at 0.00122 µM, OCI-P5x cells, with rucaparib 20 µM, 100% = cells with rucaparib alone
[17] = at 0.00122 µM, OCI-P5x cells, without rucaparib
[18] = at 0.00488 µM, OCI-C5x cells, with rucaparib 10 µM, 100% = cells with rucaparib alone
[19] = at 0.00488 µM, OCI-C5x cells, without rucaparib
[20] = at 0.00488 µM, OCI-P5x cells, with rucaparib 20 µM, 100% = cells with rucaparib alone
[21] = at 0.00488 µM, OCI-P5x cells, without rucaparib
[22] = at 0.0195 µM, OCI-C5x cells, with rucaparib 10 µM, 100% = cells with rucaparib alone
[23] = at 0.0195 µM, OCI-C5x cells, without rucaparib
[24] = at 0.0195 µM, OCI-P5x cells, with rucaparib 20 µM, 100% = cells with rucaparib alone
[25] = at 0.0195 µM, OCI-P5x cells, without rucaparib
[26] = at 0.0781 µM, OCI-C5x cells, with rucaparib 10 µM, 100% = cells with rucaparib alone
[27] = at 0.0781 µM, OCI-C5x cells, without rucaparib
[28] = at 0.0781 µM, OCI-P5x cells, with rucaparib 20 µM, 100% = cells with rucaparib alone
[29] = at 0.0781 µM, OCI-P5x cells, without rucaparib
[30] = at 0.313 µM, OCI-C5x cells, with rucaparib 10 µM, 100% = cells with rucaparib alone
[31] = at 0.313 µM, OCI-C5x cells, without rucaparib
[32] = at 0.313 µM, OCI-P5x cells, with rucaparib 20 µM, 100% = cells with rucaparib alone
[33] = at 0.313 µM, OCI-P5x cells, without rucaparib
[34] = at 1.25 µM, OCI-C5x cells, with rucaparib 10 µM, 100% = cells with rucaparib alone
[35] = at 1.25 µM, OCI-C5x cells, without rucaparib
[36] = at 1.25 µM, OCI-P5x cells, with rucaparib 20 µM, 100% = cells with rucaparib alone
[37] = at 1.25 µM, OCI-P5x cells, without rucaparib
[38] = at 5 µM, OCI-C5x cells, with rucaparib 10 µM, 100% = cells with rucaparib alone
[39] = at 5 µM, OCI-C5x cells, without rucaparib
[40] = at 5 µM, OCI-P5x cells, with rucaparib 20 µM, 100% = cells with rucaparib alone
[41] = at 5 µM, OCI-P5x cells, without rucaparib

COc1cc(Br)c(Nc2nc(-c3c(C)nc4ncccn34)cs2)c(Br)c1
inactive: fold change [1, 4] 1.04 and 0.88 | viability [3, 10] 125% | viability [3, 11] 110% | viability [3, 14] 131% | viability [3, 15] 111% | viability [3, 18] 131% | viability [3, 19] 109% | viability [3, 20] 100% | viability [3, 22] 135% | viability [3, 23] 110% | viability [3, 24] 101% | viability [3, 25] 102% | viability [3, 26] 136% | viability [3, 27] 111% | viability [3, 28] 101% | viability [3, 30] 118% | viability [3, 31] 108% | viability [3, 32] 100% | viability [3, 33] 100% | viability [3, 34] 122% | viability [3, 35] 115% | viability [3, 38] 129% | viability [3, 39] 140%
1800 and 1730: cell count [1, 6]
1740 and 1960: cell count [1, 7]
active: viability [3, 12] 95.1% | viability [3, 13] 90.4% | viability [3, 16] 94.4% | viability [3, 17] 96.8% | viability [3, 21] 95.9% | viability [3, 29] 98.6% | viability [3, 36] 78.1% | viability [3, 37] 97.5% | viability [3, 40] 30.8% | viability [3, 41] 19%
2.29 (active) and 1.89 (inactive): z-score [2, 8]
0.552 and 0.466: fold change [1, 5]
0.545 and -1.29: z-score [2, 9]

CC(OC1OCCN(Cc2nn(P(=O)(O)O)c(=O)[nH]2)C1c1ccc(F)cc1)c1cc(C(F)(F)F)cc(C(F)(F)F)c1 (stereo unspecified)
inactive: fold change [1, 4] 1.01 | z-score [2, 8] -0.192
5920: cell count [1, 7]
-0.0927: z-score [2, 9]
0.443: fold change [1, 5]
5980: cell count [1, 6]

COCC(=O)NCC=Cc1ccc2ncnc(Nc3ccc(Oc4ccc(C)nc4)c(C)c3)c2c1
inactive: fold change [1, 4] 0.862 | z-score [2, 8] -0.531
5970: cell count [1, 6]
1.21: fold change [1, 5]
1.09: z-score [2, 9]
6930: cell count [1, 7]

COc1ccccc1-c1cc(Nc2cccc(CS(N)(=O)=O)c2)ncn1
active: viability [3, 12] 92.8% | viability [3, 13] 91.1% | viability [3, 15] 98.9% | viability [3, 16] 96.8% | viability [3, 17] 90.1% | viability [3, 21] 95.2% | viability [3, 25] 97.6% | viability [3, 32] 93.6% | viability [3, 33] 99.6% | viability [3, 36] 91.1% | viability [3, 37] 94.8% | viability [3, 39] 99.7% | viability [3, 40] 64.2% | viability [3, 41] 74.8%
0.462: fold change [1, 5]
-1.46: z-score [2, 9]
inactive: fold change [1, 4] 0.955 | z-score [2, 8] -0.3 | viability [3, 10] 125% | viability [3, 11] 105% | viability [3, 14] 122% | viability [3, 18] 127% | viability [3, 19] 107% | viability [3, 20] 103% | viability [3, 22] 126% | viability [3, 23] 117% | viability [3, 24] 103% | viability [3, 26] 126% | viability [3, 27] 115% | viability [3, 28] 100% | viability [3, 29] 102% | viability [3, 30] 111% | viability [3, 31] 102% | viability [3, 34] 125% | viability [3, 35] 110% | viability [3, 38] 105%
3900: cell count [1, 6]
4080: cell count [1, 7]

CCc1c2c(nc3ccc(OC(=O)N4CCC(N5CCCCC5)CC4)cc13)-c1cc3c(c(=O)n1C2)COC(=O)[C@@]3(O)CC
-0.798: z-score [2, 9]
inactive: fold change [1, 4] 1.02 | z-score [2, 8] 0.2 | viability [3, 10] 115% | viability [3, 11] 112% | viability [3, 12] 119% | viability [3, 13] 112% | viability [3, 14] 114% | viability [3, 15] 118% | viability [3, 16] 112% | viability [3, 17] 114% | viability [3, 18] 119% | viability [3, 19] 118% | viability [3, 20] 106% | viability [3, 21] 107% | viability [3, 22] 117% | viability [3, 23] 110% | viability [3, 24] 108% | viability [3, 25] 103% | viability [3, 26] 112% | viability [3, 27] 106% | viability [3, 28] 104% | viability [3, 29] 106%
1.54: fold change [1, 5]
2030: cell count [1, 7]
2060: cell count [1, 6]
active: viability [3, 30] 83.7% | viability [3, 31] 99.6% | viability [3, 32] 88.2% | viability [3, 33] 88.7% | viability [3, 34] 64.4% | viability [3, 35] 62.8% | viability [3, 36] 48.7% | viability [3, 37] 37.8% | viability [3, 38] 35.7% | viability [3, 39] 29.9% | viability [3, 40] 23.9% | viability [3, 41] 13.4%
